Targets with a hit are over-represented here; the source holds about 7,900 in all. About 0.6% of all pairs of compound and target were hits. A number with no mark means an inactive call.
How the values were obtained:
Experiment in all cases: log2 fold change, soluble protein after heating vs DMSO (PISA); higher = thermal stabilisation; K562 cells, 10 uM, 30 min; active = over 0.2 and 3.5 SD of the protein, either way, in both replicates (recomputed)
erlotinib = compound: C#Cc1cccc(Nc2ncnc3cc(OCCOC)c(OCCOC)cc23)c1 [erlotinib]
In short: (§1)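 Values are thermal stability changes relative to control samples and are taken from duplicates. They are stated as log2 fold changes. Before quantification by TMTpro 16plex LC-MS/MS with equalised channel sums, K562 cells at 2×10^6 cells/mL were treated with 10 μM compound for 30 min, heated in aliquots for 3 min across 48°C-58°C, pooled, extracted in PBS with 0.5% NP-40 at 4°C, and centrifuged at 21,000xg for 90 min to give the soluble supernatant.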

[1] = compound: C/C(=N\NC(=O)C1=CC(=CC=C1)S(=O)(=O)N2CCOCC2)/C3=C(C=CC(=C3)Cl)O
In short: as §1

[2] = compound: C1=CC(=C(C=C1Cl)C2=NC3=NC=CN=C3C(=N2)NC4=CC=NC=C4)F
In short: as §1

[3] = compound: C1=CC(=CC=C1C2=NC3=C(N2)C=C(C=C3)C(=O)N)OC4=CC=C(C=C4)Cl
In short: as §1

[4] = compound: C1=CC2=C(C=CC(=C2)/C=C\3/C(=O)NC(=NCC4=CC=CS4)S3)N=C1
In short: as §1

[5] = compound: C1=CC2=NC=CN=C2C=C1/C=C/3\C(=O)NC(=O)S3
In short: as §1

[6] = compound: C1=CC=C(C=C1)C2=NC(=C(N2)C3=CC=NC=C3)C4=CC(=C(C=C4)Cl)O
In short: as §1

[7] = compound: C1=CC=C2C(=C1)C3=NNC4=CC=CC(=C43)C2=O
In short: as §1

[8] = compound: C1CCN(C1)C(=O)NC2=CC=CC(=C2)NC3=NC=C(C(=N3)NCCC4=CN=CN4)Br
In short: as §1

[9] = compound: C1CN(CCC1(CC2=CC=C(C=C2)Cl)N)C3=NC=NC4=C3C=CN4
In short: as §1

IRAK-1-4 Inhibitor I = compound: C1COCCN1CCN2C3=CC=CC=C3N=C2NC(=O)C4=CC(=CC=C4)[N+](=O)[O-] [IRAK-1-4 Inhibitor I]
In short: as §1

ibrutinib = compound: C=CC(=O)N1CCC[C@@H](n2nc(-c3ccc(Oc4ccccc4)cc3)c3c(N)ncnc32)C1 [ibrutinib]
In short: as §1

[10] = compound: CC(=O)c1cnc2ccc(-c3cc(Cl)c(O)c(Cl)c3)nc2c1N[C@H]1CC[C@H](CN(C)C)CC1
In short: as §1

ralimetinib = compound: CC(C)(C)Cn1c(N)nc2ccc(-c3[nH]c(C(C)(C)C)nc3-c3ccc(F)cc3)nc21 [ralimetinib]
In short: as §1

[11] = compound: CC(C)(O)CC(=O)NCCn1ccc2ncnc(Nc3ccc(Oc4cccc(C(F)(F)F)c4)c(Cl)c3)c21
In short: as §1

[12] = compound: CC(C)C1=C2N=C(C=C(N2N=C1)NCC3=CC=CC=C3)NCCCCCCN
In short: as §1

[13] = compound: CC(C)C[C@@H](C=O)NC(=O)[C@H](CC(C)C)NC(=O)[C@H](CC(C)C)NC(=O)OCc1ccccc1
In short: as §1

pinometostat = compound: CC(C)N(C[C@H]1O[C@@H](n2cnc3c(N)ncnc32)[C@H](O)[C@@H]1O)[C@H]1C[C@@H](CCc2nc3cc(C(C)(C)C)ccc3[nH]2)C1 [pinometostat]
In short: as §1

[14] = compound: CC1=C(C(CC(=O)N1)C2=CC=C(C=C2)C(F)(F)F)C(=O)NC3=C(C=C4C(=C3)C=NN4)F
In short: as §1

[15] = compound: CC1=C(C2=C(C=C1)C(=O)C3=CC=CC=C3N2CCCN)C
In short: as §1

Sequence of UniProt O00628 (O00628 whole entry, looked up): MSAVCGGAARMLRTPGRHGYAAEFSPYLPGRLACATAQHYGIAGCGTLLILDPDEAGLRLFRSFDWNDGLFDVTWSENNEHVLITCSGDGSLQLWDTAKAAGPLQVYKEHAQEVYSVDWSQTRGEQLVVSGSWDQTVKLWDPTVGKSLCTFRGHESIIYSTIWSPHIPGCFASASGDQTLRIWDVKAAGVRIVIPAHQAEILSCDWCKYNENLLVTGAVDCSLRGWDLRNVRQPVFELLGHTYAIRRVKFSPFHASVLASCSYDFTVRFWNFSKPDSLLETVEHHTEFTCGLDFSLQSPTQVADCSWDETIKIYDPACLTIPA
Sequence of UniProt P25788 (P25788 whole entry, looked up): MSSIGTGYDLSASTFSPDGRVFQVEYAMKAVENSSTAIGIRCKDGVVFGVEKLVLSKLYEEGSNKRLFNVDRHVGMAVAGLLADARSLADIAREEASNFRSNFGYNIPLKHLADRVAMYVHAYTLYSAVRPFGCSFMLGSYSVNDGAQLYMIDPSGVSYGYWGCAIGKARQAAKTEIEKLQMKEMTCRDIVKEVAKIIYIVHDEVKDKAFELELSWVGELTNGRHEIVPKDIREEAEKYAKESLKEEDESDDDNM
Sequence of UniProt Q9BRP1 (Q9BRP1 whole entry, looked up): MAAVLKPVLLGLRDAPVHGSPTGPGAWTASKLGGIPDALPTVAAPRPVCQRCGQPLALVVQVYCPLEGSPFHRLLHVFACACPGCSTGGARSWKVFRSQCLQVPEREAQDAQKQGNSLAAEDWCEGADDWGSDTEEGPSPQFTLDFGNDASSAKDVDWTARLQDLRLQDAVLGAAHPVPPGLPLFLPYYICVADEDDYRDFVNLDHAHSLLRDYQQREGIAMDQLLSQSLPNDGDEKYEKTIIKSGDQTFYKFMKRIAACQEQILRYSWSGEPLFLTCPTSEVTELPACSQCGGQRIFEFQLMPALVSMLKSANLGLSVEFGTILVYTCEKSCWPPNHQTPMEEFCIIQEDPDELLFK
Sequence of UniProt Q5VU43 (Q5VU43 whole entry, looked up): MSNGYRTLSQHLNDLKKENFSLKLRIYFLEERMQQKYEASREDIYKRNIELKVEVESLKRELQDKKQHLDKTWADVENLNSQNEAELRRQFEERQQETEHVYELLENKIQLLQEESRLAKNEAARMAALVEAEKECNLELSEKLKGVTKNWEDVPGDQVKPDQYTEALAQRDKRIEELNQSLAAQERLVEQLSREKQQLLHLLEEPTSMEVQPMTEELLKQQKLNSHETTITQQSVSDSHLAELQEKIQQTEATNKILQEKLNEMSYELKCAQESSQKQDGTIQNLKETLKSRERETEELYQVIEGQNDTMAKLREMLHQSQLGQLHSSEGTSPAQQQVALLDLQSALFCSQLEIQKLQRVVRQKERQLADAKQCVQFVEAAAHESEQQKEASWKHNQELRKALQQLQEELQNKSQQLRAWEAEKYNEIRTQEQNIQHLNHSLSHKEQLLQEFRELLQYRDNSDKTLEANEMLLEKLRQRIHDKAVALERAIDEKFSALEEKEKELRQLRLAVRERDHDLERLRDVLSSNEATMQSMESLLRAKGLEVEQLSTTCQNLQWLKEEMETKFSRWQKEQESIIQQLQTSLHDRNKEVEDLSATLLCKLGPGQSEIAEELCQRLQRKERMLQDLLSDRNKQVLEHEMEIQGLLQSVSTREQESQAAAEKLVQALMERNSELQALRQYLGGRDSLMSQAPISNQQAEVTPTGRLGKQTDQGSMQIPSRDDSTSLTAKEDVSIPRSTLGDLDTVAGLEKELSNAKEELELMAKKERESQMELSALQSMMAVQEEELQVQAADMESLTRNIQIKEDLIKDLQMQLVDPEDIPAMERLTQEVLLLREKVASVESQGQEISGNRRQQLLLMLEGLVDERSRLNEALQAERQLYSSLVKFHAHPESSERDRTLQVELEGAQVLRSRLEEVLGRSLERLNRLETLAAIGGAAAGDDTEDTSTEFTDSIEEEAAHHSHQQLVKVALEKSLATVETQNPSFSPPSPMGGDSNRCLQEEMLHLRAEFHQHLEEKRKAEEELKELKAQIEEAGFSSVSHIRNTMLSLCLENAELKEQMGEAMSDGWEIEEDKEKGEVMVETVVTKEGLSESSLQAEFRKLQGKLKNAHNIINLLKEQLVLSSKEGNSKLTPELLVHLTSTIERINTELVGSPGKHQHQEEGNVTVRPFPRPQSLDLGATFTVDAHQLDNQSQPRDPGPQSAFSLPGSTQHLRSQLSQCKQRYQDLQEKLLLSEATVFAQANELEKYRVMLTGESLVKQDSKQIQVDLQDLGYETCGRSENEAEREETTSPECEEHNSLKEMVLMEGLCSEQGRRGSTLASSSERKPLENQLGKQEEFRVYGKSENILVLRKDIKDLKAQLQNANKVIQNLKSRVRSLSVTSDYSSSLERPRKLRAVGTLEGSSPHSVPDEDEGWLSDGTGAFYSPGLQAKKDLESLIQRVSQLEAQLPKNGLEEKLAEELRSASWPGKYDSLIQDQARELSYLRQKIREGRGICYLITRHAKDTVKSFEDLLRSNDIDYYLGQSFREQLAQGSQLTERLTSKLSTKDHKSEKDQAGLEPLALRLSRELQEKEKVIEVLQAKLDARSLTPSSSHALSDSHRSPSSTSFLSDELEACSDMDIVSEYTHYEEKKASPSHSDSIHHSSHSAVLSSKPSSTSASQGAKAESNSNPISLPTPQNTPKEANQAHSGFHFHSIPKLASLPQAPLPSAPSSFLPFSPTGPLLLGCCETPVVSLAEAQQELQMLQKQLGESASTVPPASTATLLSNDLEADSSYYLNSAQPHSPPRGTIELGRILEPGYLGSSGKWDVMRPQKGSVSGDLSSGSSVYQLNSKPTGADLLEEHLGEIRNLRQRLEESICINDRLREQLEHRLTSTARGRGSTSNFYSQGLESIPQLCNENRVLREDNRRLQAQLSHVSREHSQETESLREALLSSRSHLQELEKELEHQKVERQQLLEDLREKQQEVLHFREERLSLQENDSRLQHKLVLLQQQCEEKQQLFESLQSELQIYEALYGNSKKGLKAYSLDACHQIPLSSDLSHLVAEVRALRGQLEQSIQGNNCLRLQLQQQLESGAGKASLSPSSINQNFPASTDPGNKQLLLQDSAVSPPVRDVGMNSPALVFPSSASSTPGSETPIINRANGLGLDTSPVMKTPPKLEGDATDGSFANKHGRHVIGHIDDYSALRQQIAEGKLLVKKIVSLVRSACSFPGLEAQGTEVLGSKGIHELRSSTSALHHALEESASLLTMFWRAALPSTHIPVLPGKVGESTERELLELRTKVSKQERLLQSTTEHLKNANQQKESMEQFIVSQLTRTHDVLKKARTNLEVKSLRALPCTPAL
Sequence of UniProt Q5H8A4 (Q5H8A4 whole entry, looked up): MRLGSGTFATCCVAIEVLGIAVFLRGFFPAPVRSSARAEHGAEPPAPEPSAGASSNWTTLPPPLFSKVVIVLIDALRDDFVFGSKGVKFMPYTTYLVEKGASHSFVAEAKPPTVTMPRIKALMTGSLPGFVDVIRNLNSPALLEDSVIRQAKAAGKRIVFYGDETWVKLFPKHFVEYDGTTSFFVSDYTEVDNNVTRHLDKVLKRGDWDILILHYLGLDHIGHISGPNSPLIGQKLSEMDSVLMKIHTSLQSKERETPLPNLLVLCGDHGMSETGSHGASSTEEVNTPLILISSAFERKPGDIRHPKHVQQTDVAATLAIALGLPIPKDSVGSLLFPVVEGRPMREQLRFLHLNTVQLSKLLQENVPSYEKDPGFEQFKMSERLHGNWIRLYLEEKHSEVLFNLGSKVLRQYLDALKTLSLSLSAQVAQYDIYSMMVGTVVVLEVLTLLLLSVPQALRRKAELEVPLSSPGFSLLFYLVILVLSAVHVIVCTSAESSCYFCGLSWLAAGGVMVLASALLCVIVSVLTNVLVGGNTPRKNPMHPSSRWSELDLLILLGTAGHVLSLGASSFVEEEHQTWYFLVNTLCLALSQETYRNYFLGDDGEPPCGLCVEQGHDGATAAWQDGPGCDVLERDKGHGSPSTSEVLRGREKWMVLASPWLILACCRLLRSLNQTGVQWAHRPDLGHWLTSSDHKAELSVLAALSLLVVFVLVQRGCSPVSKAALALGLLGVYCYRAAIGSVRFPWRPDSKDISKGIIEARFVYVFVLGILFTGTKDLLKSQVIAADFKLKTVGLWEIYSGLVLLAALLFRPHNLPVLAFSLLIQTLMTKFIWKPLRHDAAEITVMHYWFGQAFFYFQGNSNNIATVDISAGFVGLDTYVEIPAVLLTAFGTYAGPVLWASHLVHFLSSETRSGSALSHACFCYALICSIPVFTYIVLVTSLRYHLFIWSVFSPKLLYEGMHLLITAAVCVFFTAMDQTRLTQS
Sequence of UniProt P62136 (P62136 whole entry, looked up): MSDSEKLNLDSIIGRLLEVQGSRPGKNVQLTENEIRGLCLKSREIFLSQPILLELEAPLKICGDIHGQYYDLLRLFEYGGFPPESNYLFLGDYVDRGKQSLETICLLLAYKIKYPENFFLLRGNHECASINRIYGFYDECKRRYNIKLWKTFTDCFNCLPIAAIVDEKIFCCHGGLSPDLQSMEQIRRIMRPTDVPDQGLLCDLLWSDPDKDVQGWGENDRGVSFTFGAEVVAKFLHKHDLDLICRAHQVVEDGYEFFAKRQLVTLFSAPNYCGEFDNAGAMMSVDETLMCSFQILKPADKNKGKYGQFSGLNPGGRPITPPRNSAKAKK
Sequence of UniProt P15735 (P15735 whole entry, looked up): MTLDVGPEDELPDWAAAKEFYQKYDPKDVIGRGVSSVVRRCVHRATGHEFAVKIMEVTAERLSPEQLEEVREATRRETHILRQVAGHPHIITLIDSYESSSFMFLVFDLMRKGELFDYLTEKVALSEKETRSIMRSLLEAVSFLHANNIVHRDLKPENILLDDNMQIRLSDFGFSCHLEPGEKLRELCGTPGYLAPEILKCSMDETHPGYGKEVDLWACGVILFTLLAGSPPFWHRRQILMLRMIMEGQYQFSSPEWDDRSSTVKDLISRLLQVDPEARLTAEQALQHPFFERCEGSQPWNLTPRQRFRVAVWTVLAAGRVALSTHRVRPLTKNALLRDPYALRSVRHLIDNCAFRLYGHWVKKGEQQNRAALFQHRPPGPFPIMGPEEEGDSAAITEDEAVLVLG

| Target | log2 fold change (erlotinib) | log2 fold change [1] | log2 fold change [2] | log2 fold change [3] | log2 fold change [4] | log2 fold change [5] | log2 fold change [6] | log2 fold change [7] | log2 fold change [8] | log2 fold change [9] | log2 fold change (IRAK-1-4 Inhibitor I) | log2 fold change (ibrutinib) | log2 fold change [10] | log2 fold change (ralimetinib) | log2 fold change [11] | log2 fold change [12] | log2 fold change [13] | log2 fold change (pinometostat) | log2 fold change [14] | log2 fold change [15] |
| --- | --- | --- | --- | --- | --- | --- | --- | --- | --- | --- | --- | --- | --- | --- | --- | --- | --- | --- | --- | --- |
| PSMD1 (UniProt Q99460) | -0.08 | -0.074 | 0.028 | 0.021 | -0.061 | -0.018 | 0.062 | 0.034 | 0.001 | -0.025 | -0.037 | -0.022 | 0.03 | 0.061 | 0.009 | 0.054 | -0.254 (active) | 0.023 | 0.028 | -0.004 |
| PDE4DIP isoform 4 (UniProt Q5VU43) | 0.027 | -0.002 | 0.186 | 0.01 | 0.089 | -0.043 | -0.059 | -0.02 | -0.037 | -0.061 | -0.006 | 0.001 | 0.045 | 0.011 | -0.08 | 0.035 | 0.087 | -0.05 | 0.069 | 0.088 |
| PDCD2L (UniProt Q9BRP1) | -0.051 | 0.226 | 0.128 | 0.03 | 0.006 | -0.03 | -0.078 | -0.001 | -0.071 | -0.036 | -0.034 | -0.006 | 0.07 | 0.047 | -0.115 | 0.078 | 0.042 | 0.007 | 0.065 | 0.041 |
| PPP1CA (UniProt P62136) | 0.026 | -0.002 | -0.015 | -0.006 | 0.036 | -0.005 | 0.001 | -0.03 | -0.004 | 0.009 | 0.041 | -0.02 | -0.018 | -0.012 | 0.007 | 0.015 | 0.009 | -0.071 | -0.013 | -0.007 |
| PUF60 (UniProt Q9UHX1) | -0.011 | 0.172 | -0.005 | 0.014 | -0.071 | -0.026 | 0.013 | 0.02 | -0.072 | -0.141 | -0.11 | -0.018 | -0.352 (active) | 0.049 | -0.016 | -0.235 (active) | -0.003 | -0.016 | 0.001 | 0.016 |
| PSMC1 (UniProt P62191) | -0.093 | -0.063 | -0.034 | 0.037 | -0.027 | -0.028 | -0.017 | 0.029 | 0.012 | -0.004 | -0.053 | -0.024 | 0.056 | 0.018 | 0.002 | 0.04 | -0.212 (active) | 0.032 | 0.031 | -0.007 |
| PDCD6 (UniProt O75340) | -0.006 | 0.038 | 0.066 | 0.004 | 0.034 | 0.02 | -0.061 | 0.029 | 0.024 | -0.048 | 0.021 | -0.05 | -0.029 | -0.048 | -0.097 | -0.156 | 0.018 | 0.005 | 0.014 | -0.034 |
| PEX16 isoform 2 (UniProt Q9Y5Y5) | 0.081 | -0.044 | 0.147 | 0.013 | 0.085 | 0.06 | 0.008 | -0.004 | -0.031 | 0.051 | -0.068 | -0.059 | -0.025 | -0.104 | -0.067 | -0.407 (active) | 0.033 | -0.052 | 0.03 | 0.136 |
| PEX7 (UniProt O00628) | 0.021 | 0.034 | 0.034 | 0.276 (active) | 0.08 | -0.117 | 0.039 | -0.041 | -0.031 | 0.063 | 0.03 | -0.092 | -0.106 | -0.064 | -0.057 | -0.006 | 0.003 | -0.034 | 0.025 | 0.033 |
| PSMA3 (UniProt P25788) | -0.052 | -0.075 | 0.016 | 0.028 | -0.073 | -0.025 | -0.023 | 0.002 | -0.008 | 0.044 | -0.027 | -0.013 | 0.008 | 0.037 | 0.071 | 0.102 | -0.065 | -0.033 | -0.02 | -0.014 |
| PHKG2 (UniProt P15735) | -0.067 | -0.078 | 0.021 | -0.003 | -0.055 | -0.113 | 0.034 | 0.076 | -0.159 | 0.029 | -0.034 | -0.008 | 0.39 (active) | 0.031 | -0.121 | -0.041 | 0.017 | 0.054 | -0.041 | 0.115 |
| PGGHG (UniProt Q32M88) | 0.059 | 0.114 | 0.024 | 0.002 | -0.44 (active) | 0.048 | -0.049 | -0.248 | -0.225 | 0.119 | 0.018 | 0.045 | -0.013 | 0.136 | 0.05 | 0.044 | 0.008 | -0.054 | -0.124 | -0.027 |
| PDPK1 (UniProt O15530) | 0.02 | 0.083 | 0.026 | 0.064 | 0.068 | -0.029 | 0.045 | 0.007 | 0.087 | 0.028 | 0.019 | -0.043 | -0.346 (active) | -0.067 | -0.087 | -0.134 | 0.015 | 0.001 | 0.035 | 0.027 |
| PNPLA8 (UniProt Q9NP80) | 0.101 | 0.031 | 0.014 | -0.029 | 0.008 | 0 | 0.089 | 0.022 | 0.018 | 0.037 | -0.022 | -0.049 | 0.151 | -0.005 | -0.071 | -0.06 | 0.003 | 0.064 | -0.008 | 0.043 |
| PIGG (UniProt Q5H8A4) | -0.002 | 0.016 | -0.009 | 0.027 | 0.023 | 0.014 | -0.013 | -0.003 | -0.016 | 0.067 | 0.004 | -0.039 | -0.032 | 0.168 | 0.015 | -0.046 | 0.005 | 0.027 | 0.011 | 0.018 |
